Assay [1] can be described thus: resazurin metabolic signal in HepG2 cells – cell-based, resazurin fluorescence, 24 h, PK04 Diversity Set, profiling panel (AID 1172). Note: test concentration not given here. The conditions noted are these: HepG2 viability, higher = more signal. (In general: Alamar Blue is a resazurin reagent that responds to reducing activity.)
Assay [2] is described as follows: budding yeast growth changes without added modifier – OD600, strain BY4716, 24 h, basal condition, primary screen (AID 1173). The settings on record: S. cerevisiae BY4716 growth, OD600, 24 h; higher = more signal, called active from +8 up or from −8 down.
Assay [3] can be described thus: viability profiling in MM1S myeloma cells – cell-based, resazurin fluorescence, basal, 24 h, PK04 Diversity Set, profiling panel (AID 1174).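 Note: MM1S multiple myeloma cell line; test concentration not given here.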 The conditions noted are these: higher = more signal, called active from +8 up or from −8 down.
The target in assay [4] is Dihydroorotate dehydrogenase (quinone), mitochondrial (Plasmodium falciparum (isolate 3D7)) (UniProt Q08210). The experiment in a line: inhibition of P. falciparum DHODH – biochemical, C-terminal His tag, absorbance 600 nm, primary screen (AID 1175).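 Note: recombinant parasite enzyme with a five histidine tag at its C terminus; test concentration not given here.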 The settings on record: PfDHODH enzyme, DCIP absorbance 600 nm; higher = more signal, called active from +8 up or from −8 down.

Assay [5] can be described thus: inhibition of PAO1 biofilm formation – strain PAO1, LB-PBS medium, absorbance 600 nm, primary screen (AID 1176). Note: test concentration not given here. The settings on record: P. aeruginosa PAO1 growth/biofilm, A600, 12 h; higher = more signal.
Assay [6] in a line: growth modulation of vineyard yeast isolate – strain RM11-1a, OD600, basal, 24 h, primary screen (AID 1177).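 Note: cultures grown under basal conditions with no added stressor; test concentration not given here.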 The settings on record: S. cerevisiae RM11-1a growth, OD600, 24 h; higher = more signal, called active from +8 up or from −8 down.
Assay [7] is described as follows: growth of efflux-deficient E. coli DRC39 – strain DRC39, OD650, 24 h, E. coli filamentation inducers, primary screen (AID 1178).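 Note: growth measured as culture turbidity by optical density at 650 nm; test concentration not given here.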 The settings on record: E. coli DRC39 acrAB, higher = more signal, called active from +8 up or from −8 down.
The nature of assay [8]: growth of efflux-deficient E. coli DRC39 – strain DRC39, OD650, 48 h, E. coli filamentation inducers, primary screen (AID 1179).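 Note: screen aims at cell division blockers that make cells filament.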 The settings on record: E. coli DRC39 delta-acrAB growth, higher = more signal, called active from +8 up or from −8 down.
The nature of assay [9]: viability profiling in RPMI8226 myeloma cells – cell-based, resazurin fluorescence, basal, 24 h, PK04 Diversity Set, profiling panel (AID 1180).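 Note: RPMI8826 multiple myeloma cell line at 5000 cells per well; test concentration not given here.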 The conditions noted are these: higher = more signal.
Assay [10] deals with E3 ubiquitin-protein ligase XIAP (Homo sapiens) (UniProt P98170). Put plainly: small molecules binding XIAP protein – biophysical, small-molecule microarray, fluorescence 635 nm, primary screen (AID 1181).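 Note: score merges 667 nm emission and signal to noise over triplicate slides.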 The conditions noted are these: higher = more signal.

The source made the active and inactive calls. Unless noted, the rule behind the calls is not given here.

Chain of Dihydroorotate dehydrogenase (quinone), mitochondrial (Plasmodium falciparum (isolate 3D7)) (Q08210 whole entry, looked up): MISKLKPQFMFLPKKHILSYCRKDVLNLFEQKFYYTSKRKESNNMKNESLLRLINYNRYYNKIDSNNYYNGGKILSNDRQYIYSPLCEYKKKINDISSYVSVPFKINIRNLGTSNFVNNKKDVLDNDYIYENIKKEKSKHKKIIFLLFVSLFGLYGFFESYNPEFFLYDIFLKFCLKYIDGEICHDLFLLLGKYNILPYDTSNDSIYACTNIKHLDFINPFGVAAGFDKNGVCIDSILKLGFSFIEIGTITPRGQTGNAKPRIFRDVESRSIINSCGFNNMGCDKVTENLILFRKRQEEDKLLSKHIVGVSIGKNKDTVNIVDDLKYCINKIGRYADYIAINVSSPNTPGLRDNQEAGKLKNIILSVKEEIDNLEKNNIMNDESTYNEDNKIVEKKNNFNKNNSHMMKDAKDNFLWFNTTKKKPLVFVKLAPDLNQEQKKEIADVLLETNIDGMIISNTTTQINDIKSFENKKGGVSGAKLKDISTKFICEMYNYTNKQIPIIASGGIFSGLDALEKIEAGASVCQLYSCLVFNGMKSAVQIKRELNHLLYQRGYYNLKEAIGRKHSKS
Chain of E3 ubiquitin-protein ligase XIAP (Homo sapiens) (P98170 whole entry, looked up): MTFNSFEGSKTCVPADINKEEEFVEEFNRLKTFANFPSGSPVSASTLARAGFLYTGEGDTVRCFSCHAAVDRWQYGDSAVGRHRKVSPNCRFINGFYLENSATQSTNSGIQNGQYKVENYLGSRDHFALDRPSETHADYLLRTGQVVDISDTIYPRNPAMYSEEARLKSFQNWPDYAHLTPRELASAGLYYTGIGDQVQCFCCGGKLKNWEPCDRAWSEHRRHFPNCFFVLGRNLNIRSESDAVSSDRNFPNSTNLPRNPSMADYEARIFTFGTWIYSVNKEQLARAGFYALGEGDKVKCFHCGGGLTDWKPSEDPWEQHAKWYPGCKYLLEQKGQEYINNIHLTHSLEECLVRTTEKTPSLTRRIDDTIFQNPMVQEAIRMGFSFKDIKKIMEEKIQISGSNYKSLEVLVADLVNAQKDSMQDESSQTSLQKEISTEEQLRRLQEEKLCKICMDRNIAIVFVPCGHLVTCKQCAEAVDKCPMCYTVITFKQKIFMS

For the molecule `C=CCC(OC(C)=O)[C@@H]1[C@@H](N(Cc2cccc3ccccc23)C(=O)c2cccc3ccccc23)c2cc(OCCCO)ccc2N1C(=O)c1ccc(-c2ccccc2)cc1` (stereo not given in full), the z-score in assay [1] is -0.333; in [2] it was 0.134 (inactive); in assay [3], -1 (inactive); in assay [5], -0.309 (inactive); in [6], -0.56 (inactive); in assay [7] it was 0.161 (inactive). Further, the z-score in assay [8] was -0.123 (inactive); in assay [9], -0.569. The composite z-score in assay [4] is 0.136 (inactive); in assay [10], -0.232.
Consider `COCCOC(=O)N1C(=O)[C@@]2(c3cc(C#Cc4ccc(OC)cc4)ccc31)[C@H](C(=O)Nc1nc3ccccc3s1)[C@H]1C(=O)O[C@H](c3ccccc3)[C@H](c3ccccc3)N1[C@@H]2c1ccc(O)cc1`, for which the z-score in [1] was -0.154; in [2], -0.43 (inactive); in assay [3], 0.529 (inactive); in assay [5], 0.609 (inactive); in assay [6], 0.735 (inactive); in assay [7], 0.275 (inactive). Moreover, the z-score in [8] is -0.591 (inactive); in assay [9] it was 0.85. Also, the composite z-score was 1.17 (inactive) in assay [4] and 0.012 in [10].
`[N-]=[N+]=NCc1ccccc1[C@@H]1OC(c2ccc(OCCCO)cc2)=N[C@]1(CCS(=O)(=O)c1ccccc1)C(=O)NCC(O)CO` (stereo not given in full): the z-score in [1] is -0.618; in [2] it was -0.543 (inactive); in assay [3], -0.121 (inactive); in assay [5] it was 0.563 (inactive); in assay [6], -0.397 (inactive); in assay [7], 0.488 (inactive). The z-score is 1.2 (inactive) in assay [8] and -0.471 in assay [9]. Further, the figures for the composite z-score in assay [4] and in assay [10] were -0.716 (inactive) and 0.0731, respectively.
For `[N-]=[N+]=Nc1ccccc1C[C@]1(C(=O)N2CCOCC2)N=C(c2ccc(OCCCO)cc2)O[C@H]1c1ccccc1`, the z-score in assay [1] was 1.32; in assay [2] it was -0.576 (inactive); in assay [3] it was -1.25 (inactive); in assay [5], -0.608 (inactive); in assay [6], 1.05 (inactive); in assay [7], 1.11 (inactive). Also, the results for the z-score in [8] and in assay [9] were 0.356 (inactive) and 0.101, respectively. The figures for the composite z-score in [4] and in assay [10] were 0.404 (inactive) and 0.0761, respectively.
As to `C[N+](C)(C)CCCCCCNC(=O)[C@H]1C[C@H]2C(=O)NCC(=O)N2[C@H]1c1ccc(O)cc1`, the z-score is 0.767 in assay [1]; -0.275 (inactive) in [2]; -0.301 (inactive) in assay [3]; 0.823 (inactive) in assay [5]; 0.0387 (inactive) in assay [6]; -0.298 (inactive) in assay [7]. Also, the z-score in assay [8] is -0.785 (inactive); in assay [9] it was -0.116. The values for the composite z-score in assay [4] and in assay [10] were -0.435 (inactive) and 0.175, respectively.
On to `COCCOC(=O)N1C(=O)[C@@]2(c3cc(C#CC4=CCCCC4)ccc31)[C@H](c1ccc(O)cc1)N1[C@H](c3ccccc3)[C@H](c3ccccc3)OC(=O)[C@H]1[C@@H]2C(=O)N1CCN(c2ncccn2)CC1`, for which the z-score in [1] was 0.295; in assay [2], 0.343 (inactive); in [3] it was 0.182 (inactive); in assay [5], 0.29 (inactive); in [6] it was 0.516 (inactive); in [7], 0.777 (inactive). The figures for the z-score in [8] and in assay [9] were 0.731 (inactive) and -0.169, respectively. The composite z-score was 0.524 (inactive) in assay [4] and -0.0761 in [10].
For the molecule `NCCCCCNC(=O)[C@@H]1C[C@@H]2C(=O)NCC(=O)N2[C@@H]1c1cccc(OCCO)c1`, the z-score in assay [1] is -0.727; in assay [2], -0.202 (inactive); in assay [3], 0.584 (inactive); in assay [5] it was 1.29 (inactive); in assay [6], 0.561 (inactive); in [7] it was -0.0625 (inactive). The z-score in [8] was -0.485 (inactive); in [9] it was 0.974. The results for the composite z-score in assay [4] and in assay [10] were -0.73 (inactive) and 0.012, respectively.
With `C=CC[C@@]1(C(=O)N2CCOCC2)N=C(c2ccc(OCCCO)cc2)O[C@@H]1c1ccccc1CN=[N+]=[N-]`, the z-score is 0.0491 in assay [1]; 0.0155 (inactive) in assay [2]; 0.118 (inactive) in assay [3]; 0.137 (inactive) in assay [5]; -0.109 (inactive) in assay [6]; -0.0245 (inactive) in [7]. Moreover, the z-score in assay [8] was 0.443 (inactive); in assay [9] it was -0.052. Moreover, the composite z-score in [4] was 0.159 (inactive); in assay [10] it was 0.184.
Consider `C#CCN([C@@H](Cc1ccc(O)cc1)C(=O)OC)[C@@H](/C=C/C1CC1)[C@H](O)Cc1ccccc1`, for which the z-score was -1.12 in [1]; -2.71 (inactive) in assay [2]; -0.758 (inactive) in assay [3]; -0.672 (inactive) in assay [5]; -0.136 (inactive) in assay [6]; -0.933 (inactive) in [7]. Moreover, the values for the z-score in [8] and in [9] were -0.737 (inactive) and -0.61, respectively. Also, the composite z-score in assay [4] was -0.228 (inactive); in [10], 0.798.
With `CCOC(=O)C[C@H]1[C@H](OC(=O)c2cc3ccccc3oc2=O)[C@@H](NC(=O)c2ccc(-c3ccccc3)cc2)c2cc(OCCCO)ccc2N1C(=O)c1ccc2ccccc2n1`, the z-score is 0.867 in [1]; 0.753 (inactive) in assay [2]; 0.389 (inactive) in [3]; -0.0218 (inactive) in assay [5]; 1.54 (inactive) in assay [6]; 0.97 (inactive) in [7]. The values for the z-score in assay [8] and in assay [9] were 0.211 (inactive) and 0.0692, respectively. Also, the composite z-score is -0.0286 (inactive) in assay [4] and 0.023 in assay [10].
As for `COCCCNC(=O)[C@]1(CCS(=O)(=O)c2ccccc2)N=C(c2ccc(OCCCO)cc2)O[C@@H]1c1ccccc1N=[N+]=[N-]`, the z-score in [1] was 0.129; in [2], 0.0817 (inactive); in assay [3] it was -0.458 (inactive); in assay [5], 0.413 (inactive); in assay [6] it was 0.771 (inactive); in assay [7], 0.357 (inactive). Besides, the figures for the z-score in [8] and in assay [9] were 0.0059 (inactive) and -0.998, respectively. The composite z-score in [4] is 0.887 (inactive); in [10], -0.199.
In the case of `COCC1=C2[C@@H](CCc3ccccc3)OB(O)C[C@@H]2[C@@H]2C(=O)C=CC(=O)[C@@H]2C1`, the z-score in assay [1] was -1.15; in assay [2] it was -5.61 (inactive); in [3], -0.997 (inactive); in [5], 0.106 (inactive); in [6], -0.143 (inactive); in assay [7], -0.244 (inactive). Further, the figures for the z-score in [8] and in assay [9] were 0.0271 (inactive) and -0.878, respectively. The figures for the composite z-score in assay [4] and in assay [10] were -4.14 (inactive) and 0.906, respectively.

These data come from PubChem BioAssay.
